About 83,000 compounds went through this panel and 20% of them were active in at least one assay; those are over-represented in the sample as a whole.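 The test compound was applied at a single concentration to cells in 96-well plates for 48 hours, and percent growth was recorded.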 Activity calls are given as the source filed them. The calls were made as follows: active = growth percent below 10; inactive = the rest.
The compounds below were run on HL-60(TB) leukemia (assay: NCI-60 one-dose screen, 48 h (100 = growth as untreated, 0 = no growth, -100 = all killed)). Details: 10 µM unless noted.

| Compound | growth |
| --- | --- |
| C(=C\c1ccccc1)/CN1CCN(C(c2ccccc2)c2ccccc2)CC1 | 85.3% (inactive) |
| O=[N+]([O-])c1ccc(N/N=C/c2ccccc2O)nc1 | 0.837% (active) |
| CN(C)c1ccc(/C=C/c2c(F)cccc2F)cc1 | 98.8% (inactive) |
| COc1ccc2oc(=O)cc(C(c3ccc[nH]3)c3ccc[nH]3)c2c1 | -20.2% (active) |
| C1=CC2(C=C1)OC21CCC2(C=CC3(C2)OC3C2CCCCC2)CC1 (stereo not given) | 105% (inactive) |
| CC(C)[C@@]12C[C@@H](OC(=O)COC(=O)c3ccccc3)[C@@](C)(O1)[C@@H]1CC[C@@H](C)[C@H]1[C@@H]2OC(=O)/C=C/c1ccccc1 | 94.5% (inactive) |
| O=Cc1cc2ccccc2nc1Nc1nccs1 | 99.5% (inactive) |
| CN1C(=O)N2CN3CCCN(C3)CN3C(=S)NC1C23 (stereo not given) | 99.8% (inactive) |
| Cc1ccc(N)cc1[N+](=O)[O-] | 96.5% (inactive) |
| O=S(=O)(Oc1ccc(Br)cc1)c1ccc(Cl)cc1 | 85.3% (inactive) |
| O=C1/C(=C/c2ccccc2)CN(C(=O)c2cccnc2)C/C1=C\c1ccccc1 | -8.8% (active) |
| FC(F)(F)c1ccc(CNc2ccc(Cc3c[nH]c4ncc(Cl)cc34)cn2)cn1 | 4.54% (active) |
| C#C[C@@]1(O)[C@@H](CO)O[C@@H](n2cc(Br)c3c(Cl)ccnc32)[C@@H]1O | -46.5% (active) |
| COC(=O)/C(CCC=C(C)C)=C1\[C@@H](OC(C)=O)C[C@@]2(C)[C@H]1C[C@@H](O)[C@H]1[C@@]3(C)CC[C@H](NCc4ccccc4)[C@@H](C)[C@@H]3CC[C@@]12C | 43% (inactive) |
| Nc1nc(-c2ccccc2Cl)cc(-c2ccc(Cl)cc2Cl)n1 | 51.4% (inactive) |
| OC(CNC1CCCCC1)Cn1c2ccc(I)cc2c2cc(I)ccc21 (stereo not given) | 93.7% (inactive) |
| COC(=O)/C=C/c1cc(OC(C)=O)c2c(c1)C(C(=O)OC)C(c1ccc(OC(C)=O)c(OC(C)=O)c1)O2 (stereo not given) | -35% (active) |
| COC(=O)c1nc(-c2ccccc2)oc1S(=O)(=O)n1nc(C)cc1N | 7.17% (active) |
| O=C(O)c1cccc([N+](=O)[O-])c1 | 107% (inactive) |
| O=S(=O)(O)c1ccc(O)c2ccccc12 | 86% (inactive) |

| Compound | growth |
| --- | --- |
| COc1ccc(Cn2c(Br)c3c(c2-c2cc(OC)c(OC)c(OC)c2)CCc2sc(NC(=O)c4ccc(OC)cc4)nc2-3)cc1 | 56.4% (inactive) |
| COc1ccc(OC)c(/C=C/C(=O)c2c(C)nc3ccccc3c2/C=C/c2ccccc2)c1 | 47% (inactive) |
| O=C(O)CSCc1nc2ccccc2[nH]1 | 136% (inactive) |
| Cc1cc(C(=O)NOCCO)c(Nc2ccc(I)cc2F)n(C)c1=O | 20.8% (inactive) |
| CNCCCNc1nc2ccccc2c2c(=O)c3cc(OC)ccc3sc12 | 56.2% (inactive) |
| CCC(=O)N1C/C(=C/c2ccc(OC)cc2)C(=O)/C(=C/c2ccc(OC)cc2)C1 | 25.1% (inactive) |
| COc1ccc(-n2nnc3c(sc4ccccc43)c2=O)cc1 | 94.6% (inactive) |
| O=C(Nc1cccc([N+](=O)[O-])c1)c1ccc(Cl)c(Cl)c1 | 87.8% (inactive) |
| Cc1cc[c-]cc1.Fc1c[c-]c(-c2ccccn2)c(F)c1.[Pt+2].c1ccc(P(C[PH+](c2ccccc2)c2ccccc2)c2ccccc2)cc1 | -25.7% (active) |
| C=CCN(CC#N)CC=C | 106% (inactive) |
| O=C1COCCN1c1ccc(Nc2nc(Cl)nc(N3CCOCC3)n2)cc1 | 90.5% (inactive) |
| COc1cccc(CNC(=O)c2cccc(C3CC(=O)c4c(cc(OC)c(OC)c4OC)O3)c2)c1 (stereo not given) | 43.9% (inactive) |
| CCOC(=O)/C=C1\S/C(=N\Nc2cc(=O)[nH]c3ccc(Br)cc23)N(c2ccccc2)C1=O | -12.1% (active) |
| O=C1/C=C/[C@@H](O)[C@@H]2C[C@@H](O)C[C@H]2/C=C/CCC[C@H](CCc2ccc(C(F)(F)F)cc2)O1 | -10.1% (active) |
| CCN(CC)CCCC(Nc1c2ccc(Cl)cc2nc2ccc(OC)cc12)c1ccc(Cl)cc1 (stereo not given) | -16.2% (active) |
| COc1ccc(/C=C/C(=O)c2cc3c(N)c(C(=O)Nc4ccc(OC)cc4)sc3nc2C)cc1 | 2.26% (active) |
| COc1cc(/C=C/c2cc(/C=C/c3ccc(O)c(OC)c3)[nH]c(=O)n2)ccc1O | 61.3% (inactive) |
| Cc1cc(=O)oc2cc(Oc3nc(Br)cn4c(Br)cnc34)ccc12 | 30.8% (inactive) |
| CC1(C)N=C(N)N=C(N)N1c1ccc(Cl)c(Cl)c1 | 35.7% (inactive) |
| Cc1ccc(S(=O)(=O)Oc2cc(OS(=O)(=O)c3ccc(C)cc3)cc(OS(=O)(=O)c3ccc(C)cc3)c2)cc1 | 107% (inactive) |

— PubChem BioAssay (NCI)
